An excerpt weighted towards active compounds, which were near 1.9% of everything screened.
NR1D1 modulator – modulators of Rev-erb alpha DNA binding, primary screen, biochemical, FITC-DNA, fluorescence polarization, uHTS; Nuclear receptor subfamily 1 group D member 1 (Homo sapiens), P20393; Rev-erbα–FITC-DNA binding, 90 min; activity, % at 10 µM; 370,000 compounds, 0.79% hits; AID 1259318, 2017;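 active = activity above about 14%, limit read from the data; passing the limit was not always enough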;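 note: 0% = DMSO wells with 35 nM protein and 100% = DMSO wells with 750 nM protein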
Target sequence (P20393 whole entry, looked up): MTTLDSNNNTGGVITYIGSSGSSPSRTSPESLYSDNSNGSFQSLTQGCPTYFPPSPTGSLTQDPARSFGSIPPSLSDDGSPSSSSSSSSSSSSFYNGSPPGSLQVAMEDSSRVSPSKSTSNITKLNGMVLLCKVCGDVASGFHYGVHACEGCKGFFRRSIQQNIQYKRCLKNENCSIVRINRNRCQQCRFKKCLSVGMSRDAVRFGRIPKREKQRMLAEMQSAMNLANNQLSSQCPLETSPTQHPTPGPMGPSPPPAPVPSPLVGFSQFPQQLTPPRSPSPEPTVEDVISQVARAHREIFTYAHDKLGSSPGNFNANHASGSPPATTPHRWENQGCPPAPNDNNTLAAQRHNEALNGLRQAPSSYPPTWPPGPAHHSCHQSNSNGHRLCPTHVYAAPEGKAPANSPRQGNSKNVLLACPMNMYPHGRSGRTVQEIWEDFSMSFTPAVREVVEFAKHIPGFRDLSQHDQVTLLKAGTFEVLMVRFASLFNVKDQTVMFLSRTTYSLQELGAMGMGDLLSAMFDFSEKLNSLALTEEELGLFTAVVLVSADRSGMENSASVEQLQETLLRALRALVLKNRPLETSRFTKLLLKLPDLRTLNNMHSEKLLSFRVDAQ
aDG glyco act – activators of alpha-DG glycosylation, primary screen, uHTS, Pro5-aDG cells, AlphaScreen. 360,000 compounds, 0.22% hits. activation, % at 10 µM. alpha-DG glycosylation AlphaScreen (IIH6); 0% Pro5, 100% B10-LARGE cell signal;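 active = activation of at least 8% versus controls, or a plate z-score of at least 8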;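 note: Pro5 are CHO cells carrying HIG-tagged alpha-DG that lacks glycosylation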
ZTA DNA inh – ZTA (EBV) inhibition in EBNA-1 counter-screen | P03206 | 320,000 compounds, 0.15% hits | ZTA-DNA binding, fluorescence polarization | inhibition, % at 11 µM; in the data active = inhibition above about 33%
EBNA-1 inhibitor – EBNA-1 DNA-binding inhibitors, primary screen, biochemical, fluorescence polarization; inhibition, % at 14.8 µM; 300,000 compounds, 0.34% hits; in the data active = inhibition above about 28%
NCF1 inh – p47phox/p22phox peptide binding inhibitors, primary screen, biochemical, uHTS, NADPH oxidase regulatory subunit | inhibition, % at 24.7 µM | 220,000 compounds, 0.53% hits | Neutrophil cytosol factor 1 (Homo sapiens), P14598 | fluorescence polarization, 2 h;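 active = inhibition above about 30%, limit read from the data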;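 note: 0% = p47phox with labelled peptide and 100% = labelled peptide alone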
PG9 Ab binder – binders of HIV-1 gp120 antibody PG9, primary screen, biochemical, TR-FRET. TR-FRET gp120-PG9 antibody binding. inhibition, % at 6.7 µM. 360,000 compounds, 0.43% hits; in the data active = inhibition above about 8.5%
NR1D1 mod conf – modulators of Rev-erb alpha DNA binding, confirmation, biochemical, FITC-DNA, fluorescence polarization, single point; shares compounds with NR1D1 modulator; 90 min; activation, % at 25 µM; 3,000 compounds, 61% hits; AID 1259319, 2017;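 active = activation at or above a set limit, or at least 3 SD above the negative control mean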;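 note: 0% = 35 nM protein with DMSO and 100% = 750 nM protein high control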
RORg counter – modulation of RORgamma DNA binding, dose response, counter-screen for Rev-erb alpha modulator project, biochemical, fluorescence polarization, FITC-DNA. shares compounds with NR1D1 modulator. purified RORgamma protein-FITC-DNA binding. IC50, µM. 910 compounds, 8% hits. AID 1259320, 2017;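 active = Compounds whose fitted half-maximal concentration for disrupting protein-DNA binding is below 10 micromolar; the record names Rev-erb in its text, so the target is in doubt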
Active calls of the source: *; i = inactive; . = no result shown.

SMILES	NR1D1 modulator	aDG glyco act	ZTA DNA inh	EBNA-1 inhibitor	NCF1 inh	PG9 Ab binder	NR1D1 mod conf	others
COC(=O)[C@]12C[C@H](CC(=O)N3CCCCC3)C(=O)N(Cc3ccccc3)C1=C[C@H](COCc1ccccc1)O[C@@H]2C	4	.	.	.	.	.	.
COC(=O)C[C@@H]1CC[C@H]2[C@@H](COc3ccc(NC(=O)c4ccc(Cl)cc4)cc3C(=O)N2C)O1	9	.	.	.	.	.	.
Cc1cc(C)n(-c2cc(N3CCOCC3)nc(-c3ccccc3)n2)n1	18*	0	12	-1	-18	3	24*
COc1ccc(/C=N/NC(=O)CCSc2nc3ccccc3s2)cc1OC	9	0	10	7	-4	-2	.
CC(C)(C)N(Cc1cn(Cc2ccccc2)nn1)S(=O)(=O)c1ccc(N2CCCCC2)cc1Br	5	.	.	.	.	.	.
CN(C)c1ccc(/C=C2\CCC/C(=C\c3ccccc3)C2=O)cc1	6	0	2	-3	-74	-2	.
CN=C1SC(CC(=O)Nc2cccc(Cl)c2Cl)C(=O)N1C (stereo not given)	-4	0	-3	-8	3	0	.
O=C(CCl)N1c2ccccc2Oc2ccc3ccccc3c21	15*	5	.	.	.	-3	10
Cc1cc2cc3c(=O)[nH]c(=O)[nH]c3nc2cc1C	33*	.	-14	-5	151*	0	41*	RORg counter=>40
O=c1[nH]nc(Cc2ccc(-c3ccccc3Cl)o2)c2ccccc12	34*	2	8	14	4	0	17*
C=CCN(CC#CC1=CCCCC1)Cc1ccc(OC)cc1OC	5	.	.	.	.	.	.
COc1ccc2c(c1)c(=O)c(C(=O)c1ccc(F)cc1)cn2CC(=O)Nc1ccc(F)cc1	33*	0	-4	-9	-15	7	26*
COC(=O)[C@H]1C[C@@]2(N3CCCC3)c3ccccc3N[C@H]2N1S(C)(=O)=O	-7	.	.	.	.	.	.
CCCn1c(N)c(C(=O)CSc2nc(C)nc3sc(C)c(C)c23)c(=O)[nH]c1=O	35*	0	-14	-9	.	0	61*	RORg counter=i
CCOC(=O)[C@]12CCCCC/C=C\1N(CCc1ccc(Cl)cc1)C(=O)[C@H]2CC(=O)NCC12CC3CC(CC(C3)C1)C2	0	.	.	.	.	.	.
O=C(Nc1ccc(NC(=O)c2ccccc2Cl)c(Cl)c1)c1ccccn1	2	.	.	.	.	.	.
COC(=O)CC[C@H](/C=C/C(=O)OC(C)(C)C)Sc1ccc(C(C)(C)C)cc1	7	.	.	.	.	.	.
Cc1cc(NC(=O)c2ccc(S(=O)(=O)N3CCCC3)cc2)nc2c1c(=O)oc1ccccc12	36*	0	.	.	-10	-1	8
CCC(=O)Nc1cc(-c2cc3ccccc3oc2=O)ccc1OC	4	0	-21	-2	-7	-3	.
CN1CCN(CCCNC(=O)CCN2C(=O)COc3ccccc32)CC1	-2	0	8	0	.	1	.
c1ccc(-c2nc(SCc3nc4ccccc4[nH]3)c3oc4ccccc4c3n2)cc1	46*	0	.	.	.	-2	45*	RORg counter=>40
COc1ccc(Cn2c(-c3ccc(OC)cc3)nc3c(c(=O)c4ccccc4n3C)c2=O)cc1	.	.	5	12	0	.	.
CCOc1cc2[nH]c(=S)n(CCC(=O)NCc3ccco3)c(=O)c2cc1OCC	27*	0	-1	-1	5	2	-1
COc1cc(/C=C2/SC(=Nc3ccc(O)cc3)NC2=O)cc(OC)c1O	4	0	14	2	-123	-10	.
O=C(NCCc1ccccc1)c1ccc2c(c1)S(=O)(=O)c1cc(Cl)ccc1C2=O	68*	0	1	.	.	-3	63*	RORg counter=>40
SMILES	NR1D1 modulator	aDG glyco act	ZTA DNA inh	EBNA-1 inhibitor	NCF1 inh	PG9 Ab binder	NR1D1 mod conf	others
Cc1cc2cc(CNC(=O)c3cccc([N+](=O)[O-])c3)ccc2n1C	3	1	10	-2	-8	3	.
Cc1ccc(C)c(Nc2nc3c(S(=O)(=O)c4ccccc4)nnn3c3ccccc23)c1	63*	0	3	2	-9	1	33*	RORg counter=>40
COc1ccc2cc(C(=O)COC(=O)COc3ccc4c(C)cc(=O)oc4c3)ccc2c1	85*	0	-10	-7	-1	1	52*	RORg counter=>40
Cc1cccc(N2CCN(C(=O)CCCn3c(=S)[nH]c4cc5c(cc4c3=O)OCO5)CC2)c1C	24*	1	9	9	-11	5	20*
Cc1nc(SCc2nc3c(F)cccc3[nH]2)c2oc3ccccc3c2n1	30*	1	.	.	.	5	39*	RORg counter=>40
CC(C)(C)c1ccc(C(=O)OCC(=O)N2CCC(c3ccccc3)=N2)cc1	14*	0	7	.	.	-2	-1
O=C1C=C(Nc2ccccc2)C(=O)c2ccccc21	-12	3	-11	-7	6	-5	.
O=C(c1ccc(OC2CCN(Cc3ccccc3O)CC2)cc1)N1CCCCC1	36*	1	1	6	.	-2	2
O=C(c1ccc2c(=O)n(Cc3ccccc3Cl)c(=S)[nH]c2c1)N1CCOCC1	32*	0	8	-3	.	-1	27*
C[C@@H]1ON(C)[C@H]2C[C@H]3c4[nH]c5c(-c6ccccc6F)cccc5c4CCN3C[C@@H]12	-1	.	.	.	.	.	.
COC(=O)[C@]12C[C@H](CC(=O)NCCCCc3ccccc3)C(=O)N(CCc3ccc(OC)c(OC)c3)C1=C[C@H](C(C)C)O[C@@H]2C1CC1	11	.	.	.	.	.	.
CCCSc1nc(SCC(=O)NCc2ccccc2)c2c3c(sc2n1)COC(C)(C)C3	45*	0	11	6	-15	0	15
O[C@@H]1[C@@H](O)[C@H](n2c3ccc(Cl)cc3c3ccc4c5cc(Cl)ccc5[nH]c4c32)OC[C@H]1O	2	.	.	.	.	.	.
COCCCNC(=O)C[C@H]1C[C@@]2(C(=O)OC)C(=C[C@H](C(C)C)O[C@@H]2C2CC2)N(CCc2ccc(OC)c(OC)c2)C1=O	-6	.	.	.	.	.	.
Cc1[nH]n(C(N)=S)c(=O)c1N=Nc1cc(-c2ccc(Br)cc2)[nH]n1	14*	0	0	3	-4	1	12
COc1ccc2c(c1)c(/C=C/c1cc[n+](C)cc1)cn2C	100*	0	-6	8	.	-22	79*	RORg counter=>40
Cn1c(SCC(=O)c2ccc3c(c2)NC(=O)CO3)nc2ccccc21	36*	0	6	-1	11	8	24*

Compound activity as filed in PubChem.
